Results published in the supplement of paper PMC4709259.
Counter-ions that a name gives are not always drawn. ± gives the standard deviation.

Tests used:
Jurkat [1] = assay: mean cell size (FSC-A) relative to DMSO control (fraction of control); higher = larger cells; conditions: 48 h
Outline: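 Jurkat cells at 600 cells/µl were incubated for 1 h and then treated for 48h with the Enzo Screen-Well FDA Approved Drug Library v2.0 at 25µM, with DMSO at 0.9% (v/v) final. Compounds that reduced counts below 20% of controls were retested in 10-fold dilutions down to 25nM. Cell count and mean cell size, taken as forward scatter area, were measured by flow cytometry relative to solvent-only controls. Each plate carried 6-12 controls, and values are means of 3 biological replicates.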

Jurkat [2] = assay: cell count relative to DMSO control (fraction of control); higher = more cells (less growth inhibition); conditions: 48 h

CCC(C)n1ncn(-c2ccc(N3CCN(c4ccc(OCC5COC(Cn6cncn6)(c6ccc(Cl)cc6Cl)O5)cc4)CC3)cc2)c1=O (stereo not given) [Itraconazole] (concentration: 25 µM)
mean cell size (Jurkat [1]): 1.11 ± 0.071 | cell count (Jurkat [2]): 0.323 ± 0.026

CC(C)(C(=O)c1cccnc1)c1cccnc1 [Metyrapone] (concentration: 25 µM)
mean cell size (Jurkat [1]): 1.04 ± 0.058 | cell count (Jurkat [2]): 0.924 ± 0.079

NCCS [Cysteamine·HCl] (concentration: 25 µM)
mean cell size (Jurkat [1]): 0.957 ± 0.034 | cell count (Jurkat [2]): 0.513 ± 0.13

CNC(=C[N+](=O)[O-])NCCSCc1ccc(CN(C)C)o1 [Ranitidine·HCl] (concentration: 25 µM)
mean cell size (Jurkat [1]): 1 ± 0.049 | cell count (Jurkat [2]): 0.895 ± 0.11

CCN(CC)CC(=O)Nc1c(C)cccc1C [Lidocaine·HCl·H2O] (concentration: 25 µM)
mean cell size (Jurkat [1]): 1.01 ± 0.033 | cell count (Jurkat [2]): 1.03 ± 0.14

C[C@H]1C[C@H]2[C@@H]3CCC4=CC(=O)C=C[C@]4(C)[C@@]3(F)[C@@H](O)C[C@]2(C)[C@@]1(O)C(=O)CO [Betamethasone] (concentration: 25 µM)
mean cell size (Jurkat [1]): 0.914 ± 0.018 | cell count (Jurkat [2]): 0.764 ± 0.084

Cc1ccsc1C(=CCCN1CCC[C@@H](C(=O)O)C1)c1sccc1C [Tiagabine·HCl] (concentration: 25 µM)
mean cell size (Jurkat [1]): 0.936 ± 0.064 | cell count (Jurkat [2]): 0.839 ± 0.013

CNS(=O)(=O)CCc1ccc2[nH]cc(C3CCN(C)CC3)c2c1 [Naratriptan·HCl] (concentration: 25 µM)
mean cell size (Jurkat [1]): 0.95 ± 0.019 | cell count (Jurkat [2]): 0.951 ± 0.065

CC(C)c1nc(CN(C)C(=O)N[C@H](C(=O)N[C@@H](Cc2ccccc2)C[C@H](O)[C@H](Cc2ccccc2)NC(=O)OCc2cncs2)C(C)C)cs1 [Ritonavir] (concentration: 25 µM)
mean cell size (Jurkat [1]): 0.999 ± 0.079 | cell count (Jurkat [2]): 0.564 ± 0.14

S=P(N1CC1)(N1CC1)N1CC1 [Thiotepa] (concentration: 2.5 µM)
mean cell size (Jurkat [1]): 1.248 ± 0.012 | cell count (Jurkat [2]): 0.583 ± 0.059

CCOc1nc2cccc(C(=O)O)c2n1Cc1ccc(-c2ccccc2-c2nnn[nH]2)cc1 [Candesartan] (concentration: 25 µM)
mean cell size (Jurkat [1]): 1.01 ± 0.042 | cell count (Jurkat [2]): 0.901 ± 0.11

O=C1c2cccc3c2[C@H](CCC3)CN1[C@@H]1CN2CCC1CC2 [Palonosetron·HCl] (concentration: 25 µM)
mean cell size (Jurkat [1]): 1.07 ± 0.033 | cell count (Jurkat [2]): 0.721 ± 0.022

Clc1ccccc1C(c1ccccc1)(c1ccccc1)n1ccnc1 [Clotrimazole] (concentration: 25 µM)
mean cell size (Jurkat [1]): 0.92 ± 0.04 | cell count (Jurkat [2]): 0.591 ± 0.05

Cc1c(O)cccc1C(=O)N[C@@H](CSc1ccccc1)[C@H](O)CN1C[C@H]2CCCC[C@H]2C[C@H]1C(=O)NC(C)(C)C [Nelfinavir Mesylate] (concentration: 2.5 µM)
mean cell size (Jurkat [1]): 1.03 ± 0.015 | cell count (Jurkat [2]): 0.779 ± 0.084

CO[C@H]1C[C@@H]2CC[C@@H](C)[C@@](O)(O2)C(=O)C(=O)N2CCCC[C@H]2C(=O)O[C@H]([C@H](C)C[C@@H]2CC[C@@H](OC(=O)C(C)(CO)CO)[C@H](OC)C2)CC(=O)[C@H](C)/C=C(\C)[C@@H](O)[C@@H](OC)C(=O)[C@H](C)C[C@H](C)/C=C/C=C/C=C/1C [Temsirolimus] (concentration: 25 µM)
mean cell size (Jurkat [1]): 0.686 ± 0.018 | cell count (Jurkat [2]): 0.358 ± 0.15

CN(N=O)C(=O)N[C@@H]1[C@@H](O)[C@H](O)[C@@H](CO)O[C@@H]1O [Streptozocin] (concentration: 25 µM)
mean cell size (Jurkat [1]): 0.939 ± 0.014 | cell count (Jurkat [2]): 0.897 ± 0.034

Clc1ccc(C(c2ccccc2Cl)C(Cl)Cl)cc1 (stereo not given) [Mitotane] (concentration: 25 µM)
mean cell size (Jurkat [1]): 1 ± 0.02 | cell count (Jurkat [2]): 0.866 ± 0.14

CN1CCN(C2=Nc3ccccc3Oc3ccc(Cl)cc32)CC1 [Loxapine Succinate] (concentration: 25 µM)
mean cell size (Jurkat [1]): 0.908 ± 0.024 | cell count (Jurkat [2]): 1.16 ± 0.1

C[C@H](N)[C@H](O)c1cccc(O)c1 [Metaraminol Bitartrate] (concentration: 25 µM)
mean cell size (Jurkat [1]): 1.04 ± 0.058 | cell count (Jurkat [2]): 0.774 ± 0.12

CCc1c2c(nc3ccc(OC(=O)N4CCC(N5CCCCC5)CC4)cc13)-c1cc3c(c(=O)n1C2)COC(=O)[C@]3(O)CC [Irinotecan·HCl] (concentration: 250 nM)
mean cell size (Jurkat [1]): 1.05 ± 0.038 | cell count (Jurkat [2]): 0.414 ± 0.034

CCOC(=O)C1=C[C@@H](OC(CC)CC)[C@H](NC(C)=O)[C@@H](N)C1 [Oseltamivir Phosphate] (concentration: 25 µM)
mean cell size (Jurkat [1]): 0.932 ± 0.023 | cell count (Jurkat [2]): 0.939 ± 0.075

CO/N=C(\C(=O)N[C@@H]1C(=O)N2C(C(=O)OCOC(=O)C(C)(C)C)=C(/C=C\c3scnc3C)CS[C@H]12)c1csc(N)n1 [Cefditoren Pivoxil] (concentration: 25 µM)
mean cell size (Jurkat [1]): 0.9999 ± 0.0094 | cell count (Jurkat [2]): 0.77 ± 0.14

CC[C@H]1OC(=O)[C@H](C)C(=O)[C@H](C)[C@@H](O[C@@H]2O[C@H](C)C[C@H](N(C)C)[C@H]2O)[C@](C)(OC)C[C@@H](C)C(=O)[C@H](C)[C@H]2N(CCCCn3cnc(-c4cccnc4)c3)C(=O)O[C@]12C [Telithromycin] (concentration: 25 µM)
mean cell size (Jurkat [1]): 0.921 ± 0.049 | cell count (Jurkat [2]): 0.949 ± 0.057

O=c1[nH]c(=O)n([C@H]2C[C@H](O)[C@@H](CO)O2)cc1I [Idoxuridine] (concentration: 25 µM)
mean cell size (Jurkat [1]): 1.05 ± 0.019 | cell count (Jurkat [2]): 0.235 ± 0.062

c1ccc2c(CC3=NCCN3)cccc2c1 [Naphazoline·HCl] (concentration: 25 µM)
mean cell size (Jurkat [1]): 0.94 ± 0.024 | cell count (Jurkat [2]): 0.864 ± 0.024

OC(CCN1CCCCC1)(c1ccccc1)C1CCCCC1 (stereo not given) [Trihexyphenidyl·HCl] (concentration: 25 µM)
mean cell size (Jurkat [1]): 1.04 ± 0.031 | cell count (Jurkat [2]): 1.05 ± 0.066

O=C1c2c(O)ccc(O)c2C(=O)c2c(NCCNCCO)ccc(NCCNCCO)c21 [Mitoxantrone·HCl] (concentration: 25 nM)
mean cell size (Jurkat [1]): 1.43 ± 0.11 | cell count (Jurkat [2]): 0.2 ± 0.063

C[C@@H]1C/C=C/C=C/C=C/C=C/[C@H](O[C@@H]2O[C@H](C)[C@@H](O)[C@H](N)[C@@H]2O)C[C@@H]2O[C@](O)(C[C@@H](O)C[C@H]3O[C@@H]3/C=C/C(=O)O1)C[C@H](O)[C@H]2C(=O)O [Natamycin] (concentration: 25 µM)
mean cell size (Jurkat [1]): 0.951 ± 0.015 | cell count (Jurkat [2]): 1.01 ± 0.096

CC(=O)O[C@H]1C[C@@H]2CC[C@@H]3[C@H](CC[C@@]4(C)[C@H]3C[C@H]([N+]3(C)CCCCC3)[C@@H]4OC(C)=O)[C@@]2(C)C[C@@H]1N1CCCCC1 [Vecuronium Bromide] (concentration: 25 µM)
mean cell size (Jurkat [1]): 0.858 ± 0.043 | cell count (Jurkat [2]): 0.294 ± 0.13

CC(C)n1c(/C=C/[C@H](O)C[C@H](O)CC(=O)O)c(-c2ccc(F)cc2)c2ccccc21 [Fluvastatin·Na] (concentration: 25 µM)
mean cell size (Jurkat [1]): 0.972 ± 0.059 | cell count (Jurkat [2]): 0.492 ± 0.12

CC[C@@H]1C(=O)OC[C@@H]1Cc1cncn1C [Pilocarpine·HCl] (concentration: 25 µM)
mean cell size (Jurkat [1]): 0.97 ± 0.049 | cell count (Jurkat [2]): 0.246 ± 0.11

Nc1cc(-c2ccncc2)c[nH]c1=O [Amrinone] (concentration: 25 µM)
mean cell size (Jurkat [1]): 0.965 ± 0.031 | cell count (Jurkat [2]): 0.256 ± 0.064

CC1CNc2c(cccc2S(=O)(=O)N[C@@H](CCCNC(=N)N)C(=O)N2CC[C@@H](C)C[C@@H]2C(=O)O)C1 (stereo not given in full) [Argatroban] (concentration: 25 µM)
mean cell size (Jurkat [1]): 0.938 ± 0.025 | cell count (Jurkat [2]): 0.702 ± 0.023

Nc1nc(N)c2nc(-c3ccccc3)c(N)nc2n1 [Triamterene] (concentration: 25 µM)
mean cell size (Jurkat [1]): 1.21 ± 0.038 | cell count (Jurkat [2]): 0.398 ± 0.082

Cn1c2ncnc-2c(O)n(C)c1=O [Oxtriphylline] (concentration: 25 µM)
mean cell size (Jurkat [1]): 0.953 ± 0.021 | cell count (Jurkat [2]): 0.761 ± 0.13

COc1ccc(CCN(C)CCCC(C#N)(c2ccc(OC)c(OC)c2)C(C)C)cc1OC (stereo not given) [Verapamil·HCl] (concentration: 25 µM)
mean cell size (Jurkat [1]): 0.939 ± 0.025 | cell count (Jurkat [2]): 0.756 ± 0.042

O=C(O)c1cn(C2CC2)c2cc(N3CCNCC3)c(F)cc2c1=O [Ciprofloxacin] (concentration: 25 µM)
mean cell size (Jurkat [1]): 0.9157 ± 0.008 | cell count (Jurkat [2]): 1.04 ± 0.13

CO/N=C(\C(=O)N[C@@H]1C(=O)N2C(C(=O)O)=C(COC(C)=O)CS[C@H]12)c1csc(N)n1 [Cefotaxime Acid] (concentration: 25 µM)
mean cell size (Jurkat [1]): 0.944 ± 0.025 | cell count (Jurkat [2]): 0.957 ± 0.025

Cc1ccc(Cl)c(Nc2ccccc2C(=O)O)c1Cl [Meclofenamate·Na] (concentration: 25 µM)
mean cell size (Jurkat [1]): 0.903 ± 0.031 | cell count (Jurkat [2]): 0.293 ± 0.032

O=C(O)CCCCCCCC(=O)O [Azelaic Acid] (concentration: 25 µM)
mean cell size (Jurkat [1]): 0.921 ± 0.062 | cell count (Jurkat [2]): 0.477 ± 0.081

CN1C2CCCC1CC(NC(=O)c1nn(C)c3ccccc13)C2 (stereo not given) [Granisetron·HCl] (concentration: 25 µM)
mean cell size (Jurkat [1]): 0.9687 ± 0.004 | cell count (Jurkat [2]): 0.899 ± 0.037

CC1=C(C/C=C(\C)CCC[C@H](C)CCC[C@H](C)CCCC(C)C)C(=O)c2ccccc2C1=O [Phytonadione] (concentration: 25 µM)
mean cell size (Jurkat [1]): 0.986 ± 0.024 | cell count (Jurkat [2]): 0.886 ± 0.1

CC(C)NCC(O)c1cc(O)cc(O)c1 (stereo not given) [Metaproterenol Hemisulfate (Orciprenaline)] (concentration: 25 µM)
mean cell size (Jurkat [1]): 1.1 ± 0.033 | cell count (Jurkat [2]): 0.895 ± 0.04

CC(=O)N(O)CCCCCNC(=O)CCC(=O)N(O)CCCCCNC(=O)CCC(=O)N(O)CCCCCN [Deferoxamine Mesylate] (concentration: 25 µM)
mean cell size (Jurkat [1]): 1.09 ± 0.053 | cell count (Jurkat [2]): 0.496 ± 0.062

CC(C)OC(=O)C(C)(C)Oc1ccc(C(=O)c2ccc(Cl)cc2)cc1 [Fenofibrate] (concentration: 25 µM)
mean cell size (Jurkat [1]): 1.01 ± 0.04 | cell count (Jurkat [2]): 0.477 ± 0.067

CCOC(=O)N1CCC(=C2c3ccc(Cl)cc3CCc3cccnc32)CC1 [Loratadine] (concentration: 25 µM)
mean cell size (Jurkat [1]): 0.938 ± 0.034 | cell count (Jurkat [2]): 0.367 ± 0.031

CCN(Cc1ccncc1)C(=O)C(CO)c1ccccc1 (stereo not given) [Tropicamide] (concentration: 25 µM)
mean cell size (Jurkat [1]): 0.973 ± 0.019 | cell count (Jurkat [2]): 0.925 ± 0.05

CC1(C)C[C@@H]1C(=O)N/C(=C\CCCCSC[C@H](N)C(=O)O)C(=O)O [Cilastatin·Na] (concentration: 25 µM)
mean cell size (Jurkat [1]): 0.942 ± 0.011 | cell count (Jurkat [2]): 1.03 ± 0.092

Clc1ccccc1CN1CCc2sccc2C1 [Ticlopidine·HCl] (concentration: 25 µM)
mean cell size (Jurkat [1]): 0.922 ± 0.011 | cell count (Jurkat [2]): 0.752 ± 0.017

NC(=O)N1c2ccccc2CC(=O)c2ccccc21 [Oxcarbazepine] (concentration: 25 µM)
mean cell size (Jurkat [1]): 0.952 ± 0.015 | cell count (Jurkat [2]): 0.772 ± 0.15
